Compound activity: PubChem BioAssay, several laboratories
A3G deaminase – blocks human APOBEC3G single-stranded DNA deamination; recombinant A3G, ssDNA deamination FAM/TAMRA fluorescence; Q9HC16; actives 0.28% (n = 330,000); inhibition, % at 20 µM;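 active means inhibition of at least 40% at 20 µM, with no more than 30% in the related APOBEC3A deaminase screen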;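 further: plate controls were DMSO wells with A3G for no effect and wells lacking A3G enzyme for full effect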
aDG glyco up – alpha-DG glycosylation activation; Pro5-aDG cells, alpha-DG glycosylation AlphaScreen (IIH6); 0% Pro5, 100% B10-LARGE cell signal; activation, % at 10 µM; actives 0.22% (n = 360,000); AID 624168;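 active means activation of at least 8% versus controls, or a plate z-score of at least 8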;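 further: Pro5 are CHO cells carrying HIG-tagged alpha-DG that lacks glycosylation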
A3A deaminase – blocks human APOBEC3A ssDNA deamination | recombinant A3A, FAM/TAMRA ssDNA deamination fluorescence | actives 0.41% (n = 330,000) | inhibition, % at 20 µM;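 active means at least 40% inhibition at 20 µM here, with at most 30% in a related deaminase screen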;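 further: plate controls were A3A with DMSO for no effect and wells lacking A3A enzyme for full effect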
Target sequence (P31941 whole entry, looked up): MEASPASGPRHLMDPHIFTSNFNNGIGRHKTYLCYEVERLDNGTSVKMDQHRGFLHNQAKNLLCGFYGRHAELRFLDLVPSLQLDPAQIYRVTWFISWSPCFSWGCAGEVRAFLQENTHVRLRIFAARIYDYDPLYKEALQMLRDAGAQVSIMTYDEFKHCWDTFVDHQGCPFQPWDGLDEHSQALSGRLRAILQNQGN
PHOSPHO1 block – blocks human PHOSPHO1 phosphatase activity | Q8TCT1 | recombinant PHOSPHO1, absorbance phosphatase assay | inhibition, % at 13.3 µM | actives 1.1% (n = 290,000); in the data active means inhibition above about 60%
ALR H2O2 inh – inhibitors of human sulfhydryl oxidase ALR | P55789 | purified ALR, DTT oxidation, H2O2 HRP-luminol luminescence | inhibition, % (no concentration beside the values) | actives 3.8% (n = 290,000);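 active means mean replicate inhibition above about 79%, with every replicate also reaching it, limit read from the data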
Target sequence (P55789 whole entry, looked up): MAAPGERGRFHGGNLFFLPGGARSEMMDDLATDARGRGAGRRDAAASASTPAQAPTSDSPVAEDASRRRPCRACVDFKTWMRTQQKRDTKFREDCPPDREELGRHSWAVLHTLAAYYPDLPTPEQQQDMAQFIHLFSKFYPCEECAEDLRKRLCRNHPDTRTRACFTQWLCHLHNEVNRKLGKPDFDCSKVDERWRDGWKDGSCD
rCAG binder – molecules binding r(CAG) RNA repeats | r(CAG) RNA repeat, TO-PRO-1 dye displacement fluorescence | actives 1.3% (n = 370,000) | AID 651821 | inhibition, % at 3 µM;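 active means inhibition above the plate cutoff, the mean of all test compounds on that plate plus 3 SD, cut at about 35% in these data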;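 further: 0% = DMSO alone and 100% = 100 µM mitoxantrone as full dye displacement; higher means more dye released from RNA so lower well fluorescence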
* marks the source's active call; other numbers are inactive results. Most compounds without a hit are left out; they make up all but 5.4% or so of the library.

How did CC(=O)c1cc(-c2cnn(Cc3ccccc3)c2)c(=O)n2c1CCC2 do in these assays?
rCAG binder: 0

How did CN(CCc1ccccn1)C(=O)c1ccc(Sc2ccccc2Cl)c([N+](=O)[O-])c1 do in these assays?
rCAG binder: 0

Results for CCCCNC(=O)C[C@H]1C[C@@]2(C(=O)OC)C(=C[C@H](C(C)C)O[C@@H]2C2CC2)N(CCc2ccc(OC)c(OC)c2)C1=O ?
rCAG binder: 1

What do the screens show for `Cc1ccc(CN2CCN(C(=O)c3ccncc3)CC2)cc1`?
A3G deaminase: -11; aDG glyco up: 0; A3A deaminase: -3; PHOSPHO1 block: 68*; ALR H2O2 inh: 0; rCAG binder: -4

What do the screens show for `COc1cccc(/C=N/n2c(=S)n(C)c3ccccc32)c1OC`?
A3G deaminase: -5; aDG glyco up: 0; A3A deaminase: -3; PHOSPHO1 block: 73*; ALR H2O2 inh: -5; rCAG binder: 0

How did C[C@H](CO)N1C[C@H](C)[C@@H](CN(C)C(=O)c2ccc3c(c2)OCO3)Oc2cc(/C=C/c3ccccc3)ccc2S1(=O)=O do in these assays?
aDG glyco up: 0; rCAG binder: 7

How did COc1cc(/C=c2\s/c(=C\C(=O)C(C)(C)C)[nH]c2=O)cc(OC)c1OC do in these assays?
A3G deaminase: -5; aDG glyco up: -1; A3A deaminase: 0; PHOSPHO1 block: 30; ALR H2O2 inh: -17; rCAG binder: 3

What do the screens show for `COc1ccc(N2CCN(C(=O)CCc3ccccc3)CC2)cc1`?
A3G deaminase: -8; aDG glyco up: 0; A3A deaminase: -1; PHOSPHO1 block: 36; ALR H2O2 inh: 97*; rCAG binder: -9

Results for CC(=NNc1cc(C)c2ccccc2n1)c1ccccn1 ?
rCAG binder: 2

How did CCC1CCCCN1C(=O)CSc1nc(N)c(NC(=O)c2ccco2)c(=O)[nH]1 (centres undefined) do in these assays?
A3G deaminase: -11; aDG glyco up: 0; A3A deaminase: -2; PHOSPHO1 block: 26; ALR H2O2 inh: 85*; rCAG binder: 1

How did Cc1cc(C)nc(SCC(=O)Nc2ccccc2[N+](=O)[O-])n1 do in these assays?
A3G deaminase: -4; aDG glyco up: 0; A3A deaminase: 1; PHOSPHO1 block: 30; ALR H2O2 inh: -2; rCAG binder: -2

How did CCc1cc(=O)oc2c(C)c(OCC(=O)NCCCN3CCCC3=O)ccc12 do in these assays?
A3G deaminase: -6; aDG glyco up: 0; A3A deaminase: -11; PHOSPHO1 block: 2; ALR H2O2 inh: 1; rCAG binder: -6

How did O=c1c2c(-c3cccs3)csc2[nH]c(=S)n1-c1ccccc1 do in these assays?
A3G deaminase: -5; aDG glyco up: 0; A3A deaminase: 3; PHOSPHO1 block: 67*; ALR H2O2 inh: 90*; rCAG binder: 10

Results for C=CCNc1nnc(SC2CC(=O)N(c3ccc(OCCC)cc3)C2=O)s1 (centres undefined) ?
A3G deaminase: 32; aDG glyco up: 0; A3A deaminase: -1; PHOSPHO1 block: 100*; ALR H2O2 inh: 7; rCAG binder: 2

What do the screens show for `CC(=O)N(C1=C(N)C(=O)c2ccccc2C1=O)c1ccccc1`?
A3G deaminase: -3; aDG glyco up: 4.1*; A3A deaminase: -1; PHOSPHO1 block: 16; ALR H2O2 inh: -45; rCAG binder: 1

How did Oc1[nH]c2ccccc2c1N=NC(=S)N1CCOCC1 do in these assays?
A3G deaminase: 29; aDG glyco up: 0; A3A deaminase: -8; PHOSPHO1 block: 42; ALR H2O2 inh: 90*

What do the screens show for `CC(=O)Nc1ccc(NC(=O)CSc2nc3nc(-c4cccs4)cc(C(F)(F)F)c3c(=O)[nH]2)cc1`?
A3G deaminase: -6; aDG glyco up: 0; A3A deaminase: 0; PHOSPHO1 block: -20; ALR H2O2 inh: 99*; rCAG binder: 16

What do the screens show for `O=C(O)c1cccc(-c2ccc3c(c2)OCO3)c1`?
A3G deaminase: -9; aDG glyco up: 0; A3A deaminase: -1; ALR H2O2 inh: 3; rCAG binder: -2
